Sampled rows, rich in hits. Any-hit rate of the full collection: about 9.4%.
SARS PLpro yeast: qHTS of Yeast-based Assay for SARS-CoV PLP. 0.19% of 330,000 active. S. cerevisiae expressing SARS-CoV PLpro, growth rescue. Potency, µM (series often up to 32.9 µM), hits mostly activators; calls by dose curve; note: nearly all actives have a fitted effect of over 55% in size
AMA1 RON2 block: qHTS for Inhibitors of AMA1-RON; Towards Development of Antimalarial Drug Lead: Primary Screen; Plasmodium falciparum AMA1 (3D7) - RON2 peptide interaction; AID 720542, 2013; 0.2% of 360,000 active; AlphaScreen AMA1-biotinylated RON2 peptide binding; Potency, µM (doses to about 58.2 µM), usual class: inhibitors; note: nearly all actives have a fitted effect of over 45% in size
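AMA1 (3D7) with his tag at 25 nM final met compounds first, then biotinylated RON2 peptide at 25 nM; detection used donor plus acceptor beads, 10 µg/mL apiece, read by AlphaScreen after 30 min at room temperature.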
Pf growth 96h: Primary qHTS for delayed death inhibitors of the malarial parasite plastid, 96 hour incubation | 6.9% of 320,000 active | AID 504834, 2011 | Potency, µM (top dose mostly 28.7 µM), most hits filed as inhibitors | P. falciparum luciferase reporter growth, 96 h
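Erythrocytes infected with luciferase-expressing P. falciparum were dispensed at 2% hematocrit and 0.05% parasitemia (final), then incubated with compounds 96 hours at 37 C in 5% CO2. Luminescence after detection reagent addition reported growth.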
Pf growth 48h: Primary qHTS for delayed death inhibitors of the malarial parasite plastid, 48 hour incubation. P. falciparum luciferase growth in erythrocytes, 48 h. Potency, µM (highest dose often 28.7 µM), hits mostly inhibitors. 5.9% of 310,000 active. AID 504832, 2011
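Cell-based growth assay: transgenic P. falciparum expressing firefly luciferase, cultured in red cells within RPMI 1640 containing 0.5% w/v Albumax, 24 mM bicarbonate and gentamycin. A drop in luciferase activity indicates inhibition.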
Large screens that a line does not name were inactive. Unless noted, calls come from the whole dose curve; as a rule, active = well fitted curve in the direction sought with a large enough effect; inconclusive = small, poorly fitted or top-dose-only effect, or another doubt; inactive = no such curve, though single readings can be large; an effect the other way counts as inactive or inconclusive.

COc1ccc(CNC(=O)CN(C)S(=O)(=O)c2ccc(Br)s2)cc1	none
CC(C)[N+](C)(C)CC#CC(O)(c1ccccc1)c1ccccc1	none
CC1(C)O[C@H]2C[C@@H]3[C@H]4CCC5=CC(=O)CC[C@@]5(C)[C@]4(F)[C@@H](O)C[C@@]3(C)[C@@]2(C(=O)CCl)O1	Pf growth 96h 4.05µM, Pf growth 48h 5.1µM (no result: SARS PLpro yeast, AMA1 RON2 block)
COc1ccc(N2CCN(Cc3csc(C)c3-c3ccc(C)cc3)CC2)cc1	AMA1 RON2 block 10µM, Pf growth 48h 10µM
Nc1c(C(=O)Nc2ccc(Cl)c(C(=O)O)c2)sc2nc3c(cc12)CCCC3	none
CCCc1nn(C)c(C(=O)Nc2ccc(Cl)cc2)c1Cl	none
CC1Cc2ccccc2N1S(=O)(=O)c1cccc(C(=O)N2CCCCC2)c1 (centres undefined)	none
Cc1ccc(Sc2ccc(NC(=O)CCl)cc2)cc1C	Pf growth 96h 0.83µM, Pf growth 48h 1.5µM
Cn1c(SCC(=O)N2CCOCC2)nnc1-c1ccncc1	none
CCN(CC)CCCC(C)Nc1nccc2c(Cl)cccc12 (centres undefined)	none (no result: SARS PLpro yeast, Pf growth 96h, Pf growth 48h)
CC(C)(C)c1ccc(S(=O)(=O)NC(=O)C2(C)CCN2C(=O)Cc2ccc(Cl)cc2Cl)cc1 (centres undefined)	none (no result: SARS PLpro yeast, Pf growth 96h, Pf growth 48h)
Cc1cc(NS(=O)(=O)c2ccc(NC(=O)/C=C/c3ccccc3)cc2)nc(C)n1	none (no result: Pf growth 96h, Pf growth 48h)
CN1/C(=C\C(=O)C[n+]2cccc(C(N)=O)c2)C(C)(C)c2ccccc21	Pf growth 96h inconclusive, Pf growth 48h inconclusive
COc1cccc(OC)c1OCc1cc(C2C3CCCC=C3C(C#N)=C(N)C2(C#N)C#N)c(C)cc1C (centres undefined)	Pf growth 96h 9.28µM, Pf growth 48h inconclusive
Cc1cc(C)n(-c2nc3ccccc3c(=O)n2OCc2ccc(Cl)cc2)n1	Pf growth 96h inconclusive, Pf growth 48h inconclusive
CC(Nc1cc(N2CCN(S(=O)(=O)N(C)C)CC2)ccc1[N+](=O)[O-])c1ccccc1 (centres undefined)	Pf growth 48h 14.7µM
COc1ccccc1NS(=O)(=O)c1ccc(NC(=O)CCNC(=O)c2ccco2)cc1	Pf growth 96h 8.28µM, Pf growth 48h inconclusive
Cc1nn(-c2ccccn2)c2nc(-c3cccs3)cc(C(=O)NCc3ccco3)c12	Pf growth 96h 10.4µM (no result: Pf growth 48h)
Cc1cccc[n+]1CC(=O)/C=C1\N(C)c2ccccc2C1(C)C	Pf growth 96h 2.9µM, Pf growth 48h 2.9µM
CC12CCC3C(CC=C4CC(O)CCC43C)C1C/C(=C\c1ccccc1F)C2=O (centres undefined)	Pf growth 96h 5.9µM, Pf growth 48h inconclusive
CCCNC(=O)C(Sc1ccccc1)c1ccccc1 (centres undefined)	none
Cc1cc(NC(=O)c2cccc(S(=O)(=O)N3c4ccccc4CC3C)c2)no1 (centres undefined)	Pf growth 96h 5.2µM, Pf growth 48h 3.3µM
CSc1nc2ccc(Nc3nc(N4CCOCC4)nc(N4CCOCC4)n3)cc2s1	Pf growth 48h 9.3µM (no result: Pf growth 96h)
O=C(c1ccc(Cn2cc(Cl)cn2)cc1)N1CCN(c2ccccc2)CC1	Pf growth 96h 7.38µM (no result: SARS PLpro yeast)
O=C1CC(c2cccc(Cl)c2)Cc2nc(N3CCN(c4ccccc4)CC3)ncc21 (centres undefined)	none
CCCc1cc(=O)oc2cc(C)cc(OCc3nn[nH]n3)c12	none
CCC(C)NS(=O)(=O)c1ccc(OCC(=O)NCc2ccc(OC)cc2)cc1 (centres undefined)	Pf growth 48h inconclusive
COc1ccc([C@H]2CC(=O)C=C(c3ccc(-c4ccccc4)c(F)c3)C2)cc1	none
C=CCNC(=O)c1ccccc1CCc1ccccc1	none
O=C(NC1CCCCC1)c1cc2ccccc2cc1O	Pf growth 96h 1.9µM, Pf growth 48h 5.2µM
Cc1c(CN2CCc3c([nH]c4ccccc34)C2C2CCCCC2)cnn1C (centres undefined)	Pf growth 96h 5.9µM, Pf growth 48h inconclusive
Cn1c(C(=O)N2CCN(Cc3ccc4c(c3)OCO4)CC2)cc2sccc21	Pf growth 96h 10.4µM, Pf growth 48h inconclusive
O=C(O)CC1SC(=Nc2cccc(C(F)(F)F)c2)NC1=O (centres undefined)	Pf growth 96h 2.9µM (no result: Pf growth 48h)
COc1cc(NC(=O)c2cccs2)cc(OC)c1	Pf growth 96h 10µM
Cc1ccc(C(C(=O)NC2CCCC2)N(C(=O)Cc2cccs2)c2ccc3c(c2)OCCO3)cc1 (centres undefined)	Pf growth 96h inconclusive, Pf growth 48h 3.29µM
COc1ccc(C(=O)N(Cc2ccccc2)c2cccc(C)c2)cc1S(=O)(=O)N1CCOCC1	Pf growth 96h 5.22µM, Pf growth 48h 10.4µM
O=C(OC(C(=O)NC1CCCC1)c1ccccc1F)c1ccco1 (centres undefined)	none
CC(C)[C@H](N[C@@H](C)c1ccccc1)c1c(O)ccc2ccccc12	Pf growth 96h inconclusive, Pf growth 48h 2.9µM

Bioassay records as filed in PubChem BioAssay.
